Data taken from PubChem BioAssay.

Biological target: Torsin-1A (Homo sapiens) (UniProt O14656)
Assay: torsin A binders from cell lysate, primary screen, small-molecule microarray, wild-type, 635/667 nm (AID 1149)
Details: COS7 hTOR1A-WT lysate, 635 nm fluorescence, higher = more signal

Chain of Torsin-1A (Homo sapiens) (O14656 whole entry, looked up): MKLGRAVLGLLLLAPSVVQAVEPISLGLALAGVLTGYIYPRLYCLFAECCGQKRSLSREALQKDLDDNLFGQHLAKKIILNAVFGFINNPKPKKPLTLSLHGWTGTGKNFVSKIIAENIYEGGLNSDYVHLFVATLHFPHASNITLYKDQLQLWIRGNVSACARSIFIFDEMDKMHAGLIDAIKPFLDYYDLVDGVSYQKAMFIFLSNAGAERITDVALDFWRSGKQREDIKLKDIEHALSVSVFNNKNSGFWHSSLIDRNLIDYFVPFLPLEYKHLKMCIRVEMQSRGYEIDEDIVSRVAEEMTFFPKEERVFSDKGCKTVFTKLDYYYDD

SMILES | composite z-score
COCCOC(=O)N1C(=O)[C@@]2(c3cc(C#Cc4ccc(OC)cc4)ccc31)[C@H](c1ccc(OCCO)cc1)N1[C@H](c3ccccc3)[C@H](c3ccccc3)OC(=O)[C@H]1[C@@H]2C(=O)N1CCN(c2ncccn2)CC1 | 0.846
C[N+](C)(C)CCCCCCNC(=O)[C@@H]1C[C@@H]2C(=O)N[C@@H](Cc3ccccc3)C(=O)N2[C@@H]1c1cccc(OCCO)c1 | 0.787
CCOC(=O)C1=C[C@@H](C(C)(C)C)N(S(=O)(=O)c2ccc(C)cc2)[C@H]1c1ccc(F)cc1 | 0.159
COC(=O)c1c(CC[C@@H](CO)NC(=O)NCCn2cc(C3(O)CCCC3)nn2)oc(C(C)=O)c1C(=O)OC | -0.0395
NC(=O)N1C(=O)C2C(C1=O)C1C=C(c3ccc(CO)cc3)C2C(c2cccs2)N1Cc1cccc(OC(F)(F)F)c1 (stereo not given) | 0.635
NC(=O)[C@@H]1[C@H]2C(=O)O[C@H](c3ccccc3)[C@H](c3ccccc3)N2[C@H](c2ccc(O)cc2)[C@@]12C(=O)Nc1ccccc12 | -2.99
CC(C)N1C(=O)C[C@@](C(=O)NCC(F)(F)F)(c2ccc([N+](=O)[O-])cc2)[C@H]1c1ccc(CO)cc1 | 0.894
COCCCNC(=O)[C@@]1(C)c2ccccc2C(=O)N(C(C)C)[C@H]1c1ccc(CO)cc1 | -0.277
C=C(/C(=C/C[C@H](OC(C)=O)c1ccccc1OCCO)c1cnc2ccccc2c1)C(C)C | 0.316
C=CCNC(=O)[C@@H]1[C@H]2C(=O)O[C@H](c3ccccc3)[C@H](c3ccccc3)N2[C@H](c2ccc(O)cc2)[C@@]12C(=O)N(C(=O)OCCOC)c1ccc(C#CCNC(N)=O)cc12 | 0.699
